# Laboratory results as given in PubChem BioAssay (NCI).
# Compounds without any hit were thinned out: in the full panel of roughly 83,000, 20% have a hit.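 Single-concentration screen, 48 h exposure, 96-well plates. Endpoint: percent growth. Below 10 = active.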 Values without a mark were called inactive. Calls of active or inactive are those of the source.
# How the values were obtained:
# Experiment in all cases: NCI-60 one-dose screen, 48 h (100 = growth as untreated, 0 = no growth, -100 = all killed)
# Details in all cases: 10 µM unless noted
# [1] = system: NCI-H23 lung
# [2] = system: NCI-H226 lung
# [3] = system: NCI-H322M lung
# [4] = system: HOP-62 NSCLC
# [5] = system: NCI-H460 lung
# [6] = system: HOP-92 NSCLC
# [7] = system: NCI-H522 lung
# [8] = system: A549/ATCC NSCLC
# [9] = system: 786-0 renal
# [10] = system: DU-145 prostate
# [11] = system: K-562 leukemia
# [12] = system: MDA-MB-231 breast
# [13] = system: RXF 393 renal
# [14] = system: SF-268 CNS
# [15] = system: SF-295 CNS
# [16] = system: SF-539 CNS
# [17] = system: UACC-257 melanoma
# [18] = system: M14 melanoma
# [19] = system: MALME-3M melanoma
# [20] = system: COLO 205 colon
SMILES,growth [1],growth [2] [%],growth [3],growth [4],growth [5],growth [6],growth [7],growth [8],growth [9],growth [10],growth [11],growth [12],growth [13],growth [14],growth [15],growth [16],growth [17],growth [18],growth [19],growth [20]
c1ccc2[nH]c(SSc3nc4ncncc4[nH]3)nc2c1,32.1%,57.6,73.5%,21.2%,42.7%,27.5%,35.6%,80%,16%,29.5%,17.1%,36.1%,64.7%,30.1%,-39% (active),8.16% (active),42%,8.49% (active),,
O=C1CSC(c2ccccc2O)N1c1nnc(Cn2cnnc2)o1 (stereo unspecified),77.3%,78.5,87.3%,78.7%,86.9%,53.9%,98.1%,97.7%,25.8%,105%,82.6%,73.7%,,82.9%,94%,89.7%,96.4%,69%,96.2%,
O=C1CSC(c2ccccc2)N1c1ccccc1 (stereo unspecified),99.7%,96.2,90.4%,116%,103%,82.4%,104%,103%,105%,107%,107%,103%,95.8%,105%,96.6%,108%,101%,99.5%,,
NC(N)=N/N=C(/c1ccccc1)c1ccc(N)cc1,101%,89.6,91.2%,100%,110%,92.8%,88.5%,99.5%,105%,116%,113%,103%,108%,115%,,103%,92.7%,104%,122%,
CN1C[C@@H](c2ccc(Cl)cc2)[C@]2(NC(=S)N(c3ccccc3)C2=O)[C@@]12C(=O)NC1C=CC(Br)=C[C@H]12 (stereo partly specified),76.1%,66,77.4%,79.5%,65.5%,19.7%,49.3%,56.9%,54.3%,85%,34.8%,60.8%,68.4%,58.1%,80.6%,84.8%,71.4%,39.4%,108%,
CCOC(=O)C(=CNc1ccccc1[N+](=O)[O-])C(=O)OCC,99%,88.1,96.3%,107%,105%,80.6%,89.5%,88.5%,97.2%,,96.7%,98.6%,104%,105%,98.6%,97.7%,94.2%,118%,115%,
O=C(c1ccccc1)c1ccc(Cl)c([N+](=O)[O-])c1,100%,104,90.6%,124%,101%,99.1%,77%,103%,103%,75.4%,7.38% (active),114%,104%,88.6%,99%,97.9%,87.6%,94.6%,,
C#C[C@]1(O)CC[C@H]2[C@@H]3CC=C4c5sc(N=C(N)N)nc5CC[C@]4(C)[C@H]3CC[C@@]21C,28.5%,35.2,27.9%,-37.5% (active),-14.5% (active),32.7%,-24.1% (active),-13.1% (active),,8.62% (active),-21.1% (active),-45.4% (active),-56.6% (active),-15% (active),-56.2% (active),-81.3% (active),-44.8% (active),,-76.2% (active),-38.7% (active)
CCN(CC)CCCNC(=O)c1ccc(N)cc1O,95.5%,87.9,90.4%,95.6%,108%,89.6%,96.6%,103%,105%,,12.3%,94.6%,91.3%,93.8%,99.7%,98.4%,99.3%,94.5%,91.2%,
CN1CCC(=C2c3ccccc3C=Cc3ccccc32)CC1,83.7%,96,104%,83.4%,93.3%,67%,39%,91.1%,67.5%,,,8.64% (active),51.6%,79.8%,88.1%,87.4%,81.7%,91.7%,105%,
CCOC(=O)C1=C(C)NC(SCc2nnc(-c3ccc(Cl)cc3)o2)=NC1c1ccc(Cl)cc1Cl (stereo unspecified),66%,79,78.9%,82.5%,59.2%,26.4%,50.2%,53.5%,65.2%,73.1%,,41.7%,43.4%,73.8%,47.2%,86.4%,68.1%,65.2%,72.8%,
Nc1ccc(-c2cc3c(Nc4ccc(OCc5cccc(F)c5)c(Cl)c4)ncnc3s2)cc1,68.6%,53.5,26.6%,62.3%,36.5%,45.8%,13.1%,21.2%,37.2%,36.9%,,13.4%,52.5%,52.1%,47.8%,57.4%,18.3%,51.9%,42.1%,
Cc1cn(C2CCCCC2)c(=O)[nH]c1=O,115%,101,129%,109%,117%,97.4%,97.8%,101%,107%,163%,,103%,113%,108%,111%,109%,102%,106%,120%,
O=[N+]([O-])c1ccc(-c2cc3c(Nc4ccc(OCc5cccc(Cl)c5)c(Cl)c4)ncnc3s2)cc1,78.7%,92.2,82.4%,67.7%,32%,80.3%,49.9%,29.4%,88.3%,70.4%,,81.6%,85.3%,76.1%,59.6%,84%,58.6%,35.9%,61.2%,
Cc1ccccc1NC(=O)CN(C)C,95.7%,97.9,89.9%,97.9%,113%,123%,82.6%,95.7%,99.7%,,0.938% (active),105%,124%,103%,97.3%,98.3%,99.3%,104%,87.2%,
Cc1csc(NC(=O)c2sc3nc(-c4cccs4)ccc3c2N)n1,94.2%,96.9,102%,90.4%,99.3%,84.7%,82.3%,94.7%,,96.4%,90.2%,93.4%,107%,102%,99.7%,96.9%,109%,,99.6%,103%
CCOc1cc(N)ccc1C(=O)NCCCN(CC)CC,87.9%,93.6,100%,98.3%,110%,90.6%,98.2%,104%,100%,,80.3%,93.2%,90.7%,103%,103%,100%,102%,96.1%,96.3%,

SMILES,growth [1],growth [2] [%],growth [3],growth [4],growth [5],growth [6],growth [7],growth [8],growth [9],growth [10],growth [11],growth [12],growth [13],growth [14],growth [15],growth [16],growth [17],growth [18],growth [19],growth [20]
O=[N+]([O-])c1ccc(-c2cc3c(Nc4ccc(Cl)c(C(F)(F)F)c4)ncnc3s2)cc1,-6.97% (active),20.1,20.9%,20.8%,4.13% (active),-14.3% (active),-1.24% (active),10.1%,19.2%,23%,,5.95% (active),5.99% (active),24.3%,-6.39% (active),14.9%,-18.6% (active),19.4%,-22.8% (active),
CCOC(=O)N1CCc2c(sc3c2C(=O)N[C@H](c2ccc(OC)cc2)N3)C1,103%,94.7,105%,68.4%,104%,92.6%,76%,85.4%,97.8%,113%,,104%,113%,101%,97%,100%,86.6%,94.7%,96.7%,
Cc1ccc(C)c2c1C(=O)OC2=O,95.5%,98.4,89.3%,92.1%,111%,128%,80.8%,99.4%,101%,,78.9%,106%,127%,98.8%,96.2%,99.7%,102%,102%,87.8%,
O=[N+]([O-])c1ccccc1C(O)Cc1ccc2ccccc2n1 (stereo unspecified),95.7%,83.5,85.9%,88%,97.4%,77.5%,101%,97.4%,104%,,108%,68.3%,91.2%,93.1%,103%,98.4%,93.3%,90%,89.6%,
COc1ccc(-c2nnc(-c3ccc4c(c3)nc(-c3ccccc3)n4C3CCCCC3)o2)cc1,62.5%,46.4,87%,50.5%,64.4%,57%,17.6%,50.3%,77.5%,71.7%,,72.9%,97.3%,71.2%,53.2%,88.1%,67.4%,38.9%,69.4%,
CCOC(=O)c1cnn2c(-c3ccc(Cl)cc3)nc(NCc3ccccc3)nc12,58.4%,89.3,99.2%,93.5%,78.1%,64.2%,81.5%,84.9%,6.24% (active),44.6%,,77.5%,40.7%,28.8%,58.9%,10.7%,96.2%,86.8%,64.6%,
Fc1ccc(Nc2nc(Nc3ccc(-c4nc5ccccc5[nH]4)cc3)c3cn[nH]c3n2)cc1,71%,86.9,84.8%,85.6%,47.5%,79%,65.9%,73.1%,,54.3%,-28.7% (active),22.2%,76.2%,75.1%,92.6%,85.5%,101%,,107%,27.8%
CC1=NN(c2cccc(Cl)c2)C(=O)/C1=C\c1cn(CC(O)CN2CCCCC2)c2ccccc12 (stereo unspecified),97.8%,96.8,103%,73.6%,44.8%,56.3%,71.9%,95.2%,,96.7%,28.9%,41.4%,67.1%,72.6%,62.4%,96.1%,-82.1% (active),,32.9%,-58% (active)
CCCCN(CCCC)CCCn1c(=O)c2sc3ncccc3c2n2nnc(-c3ccccc3)c12,101%,105,103%,105%,105%,74.8%,89.5%,102%,108%,114%,108%,93.8%,111%,112%,,99.6%,104%,107%,,
CCCCCCCCN(CCCCCCCC)C(=N)c1ccnc2ccccc12,-66.4% (active),56.5,-64.5% (active),-85.7% (active),-78% (active),-21.2% (active),-74.7% (active),-82.5% (active),-100% (active),,-52.7% (active),-77.2% (active),-87.8% (active),-71.8% (active),-84.4% (active),-87.6% (active),-68.9% (active),-84.6% (active),-78.5% (active),
Nc1nc(N)c(-c2ccc(Cl)cc2)c(/C=C/c2ccc([N+](=O)[O-])cc2)n1,90.8%,91.4,46.8%,100%,11.4%,76.1%,97.4%,47.9%,99.3%,87.2%,19.4%,95.4%,74.7%,79.3%,51.5%,93.5%,66.3%,63.6%,,
COc1cc2oc3cc(C)oc(=O)c3c2cc1OC,94.1%,96.8,103%,93.2%,105%,92.9%,82.1%,87.7%,83.4%,99.6%,128%,99.4%,104%,108%,89.7%,94.8%,92.8%,102%,,
O=[N+]([O-])c1ccc(-c2cc3c(Nc4ccc(Sc5nc6ccccc6s5)c(Cl)c4)ncnc3s2)cc1,19.9%,76.2,55.5%,36.1%,11.8%,56.6%,30%,18.5%,61.6%,44.9%,,29.2%,68.8%,39.4%,23.2%,54.3%,66.6%,35.2%,62.9%,
CCCCCCNc1cc(C)nc2ccc(OC)cc12,52.7%,61.5,67.2%,73.1%,61.6%,39.3%,63.9%,64.3%,68.9%,,21%,69.6%,61.2%,93.2%,44.4%,68.4%,69.4%,59.1%,52.3%,
O=C(C[C@@]1(O)C(=O)Nc2c(Cl)ccc(Cl)c21)c1ccc(C2CC2)cc1,37.5%,46.4,53.1%,34.2%,6.3% (active),75.5%,19.4%,38.1%,,16.5%,7.6% (active),45%,-10% (active),54.8%,-9.37% (active),-27.7% (active),73%,,41.9%,1.09% (active)
O=C(CCCCCCCn1cc(-c2cccnc2)nn1)Nc1ccccc1-c1ccccc1,63.6%,55.4,65.3%,61.1%,29.3%,96.5%,27.5%,36.9%,53.4%,37.2%,23.7%,59.6%,80.4%,63.8%,-15.9% (active),-7.88% (active),65.6%,17.3%,,
Cc1ccc(NC(=O)C(Cl)Cl)cc1,95.8%,79.1,84.1%,98.4%,102%,98.2%,80.9%,90.8%,104%,,106%,99.1%,119%,105%,97.8%,98.4%,92%,109%,92.7%,
